In PubChem BioAssay AID1159580 (chemical genetic matrix, 2015):
The whole screen tested about 5,500 compounds, of which about 2,000 (36%) were called active. Another 18% or so got no clear call; they are omitted. No stated cut-off is given here; in the data, active means normalized growth mostly below about 0.91 (no sharp cut-off); inconclusive means no clear call, values can overlap the other calls; inactive means mostly above about 0.92. This is one part of the list.

Test: chemical genetic growth profiling, strain panel (AID 1159580);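 further: tested at 20 µM; growth read once vehicle control cultures reached saturation at 30 °C; 1 = growth at the plate median or of vehicle wells; lower values mean less growth of the strain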
Settings: growth OD

Measured: normalized growth

CCCCOc1cc(C(=O)NCCN(CC)CC)c2ccccc2n1
inactive: S. cerevisiae deletion strains, locus YJR075W, strain HOC1, active compounds read low 0.999 | S. cerevisiae deletion strains, locus YKL009W, strain mrt4, active compounds read low 1 | S. cerevisiae deletion strains, locus YKL068W, active compounds read low 0.994 | S. cerevisiae deletion strains, locus YKL085W, strain MDH1 (second series), active compounds read low 0.989 | S. cerevisiae deletion strains, locus YKL085W, strain MDH1, active compounds read low 0.989 | S. cerevisiae deletion strains, locus YKL160W, strain elf1, active compounds read low 0.964 | S. cerevisiae deletion strains, locus YKR001C, strain vps1, active compounds read low 1.01 | S. cerevisiae deletion strains, locus YKR026C, strain gcn3, active compounds read low 0.962 | S. cerevisiae deletion strains, locus YKR091W, strain srl3, active compounds read low 0.973 | S. cerevisiae deletion strains, locus YLL001W, strain dnm1, active compounds read low 0.939 | S. cerevisiae deletion strains, locus YLL026W, active compounds read low 0.981 | S. cerevisiae deletion strains, locus YLL041C, strain sdh2, active compounds read low 0.956 | S. cerevisiae deletion strains, locus YLR027C, strain aat2, active compounds read low 0.97 | S. cerevisiae deletion strains, locus YLR039C, strain RIC1, active compounds read low 1.13 | S. cerevisiae deletion strains, locus YLR058C, strain SHM2, active compounds read low 1.01 | S. cerevisiae deletion strains, locus YLR102C, strain apc9, active compounds read low 0.99 | S. cerevisiae deletion strains, locus YLR113W, strain HOG1, active compounds read low 1.02 | S. cerevisiae deletion strains, locus YLR221C, strain rsa3, active compounds read low 1.02 | S. cerevisiae deletion strains, locus YLR258W, strain gsy2, active compounds read low 1 | S. cerevisiae deletion strains, locus YLR262C, strain YPT6 (second series), active compounds read low 0.956 | S. cerevisiae deletion strains, locus YLR262C, strain YPT6, active compounds read low 1.14 | S. cerevisiae deletion strains, locus YLR268W, strain sec22, active compounds read low 1 | S. cerevisiae deletion strains, locus YLR320W, strain mms22, active compounds read low 1.02 | S. cerevisiae deletion strains, locus YLR330W, strain CHS5, active compounds read low 1.01 | S. cerevisiae deletion strains, locus YLR342W, strain FKS1 (second series), active compounds read low 1.02 | S. cerevisiae deletion strains, locus YLR342W, strain FKS1, active compounds read low 0.957 | S. cerevisiae deletion strains, locus YLR357W, strain rsc2, active compounds read low 0.94 | S. cerevisiae deletion strains, locus YLR370C, strain arc18, active compounds read low 0.971 | S. cerevisiae deletion strains, locus YLR371W, strain rom2, active compounds read low 0.99 | S. cerevisiae deletion strains, locus YLR384C, strain iki3, active compounds read low 0.959 | S. cerevisiae deletion strains, locus YLR418C, strain cdc73, active compounds read low 0.984 | S. cerevisiae deletion strains, locus YML016C, strain PPZ1, active compounds read low 1.01 | S. cerevisiae deletion strains, locus YML032C, strain rad52, active compounds read low 0.989 | S. cerevisiae deletion strains, locus YML120C, strain ndi1, active compounds read low 0.969 | S. cerevisiae deletion strains, locus YML124C, strain tub3, active compounds read low 0.994 | S. cerevisiae deletion strains, locus YMR058W, strain fet3, active compounds read low 0.968 | S. cerevisiae deletion strains, locus YMR078C, strain ctf18, active compounds read low 0.991 | S. cerevisiae deletion strains, locus YMR125W, strain sto1, active compounds read low 0.931 | S. cerevisiae deletion strains, locus YMR129W, active compounds read low 0.982 | S. cerevisiae deletion strains, locus YMR205C, strain PFK2, active compounds read low 0.972 | S. cerevisiae deletion strains, locus YMR223W, strain ubp8, active compounds read low 0.987 | S. cerevisiae deletion strains, locus YMR231W, strain pep5, active compounds read low 0.96 | S. cerevisiae deletion strains, locus YMR263W, strain SAP30, active compounds read low 1 | S. cerevisiae deletion strains, locus YMR307W, strain GAS1, active compounds read low 1.1 | S. cerevisiae deletion strains, locus YNL067W, strain RPL9B, active compounds read low 0.995 | S. cerevisiae deletion strains, locus YNL071W, strain lat1, active compounds read low 0.985 | S. cerevisiae deletion strains, locus YNL128W, strain TEP1, active compounds read low 1 | S. cerevisiae deletion strains, locus YNL153C, strain GIM3, active compounds read low 0.994 | S. cerevisiae deletion strains, locus YNL183C, strain NPR1, active compounds read low 0.975 | S. cerevisiae deletion strains, locus YNL209W, strain ssb2, active compounds read low 0.985 | S. cerevisiae deletion strains, locus YNL233W, strain BNI4, active compounds read low 0.997 | S. cerevisiae deletion strains, locus YNL248C, strain rpa49, active compounds read low 0.979 | S. cerevisiae deletion strains, locus YNL250W, strain rad50, active compounds read low 0.996 | S. cerevisiae deletion strains, locus YNL271C, strain bni1, active compounds read low 0.991 | S. cerevisiae deletion strains, locus YNL298W, strain CLA4, active compounds read low 0.998 | S. cerevisiae deletion strains, locus YNL307C, strain MCK1, active compounds read low 0.984 | S. cerevisiae deletion strains, locus YNL322C, strain KRE1 (second series), active compounds read low 0.951 | S. cerevisiae deletion strains, locus YNL322C, strain KRE1, active compounds read low 1 | S. cerevisiae deletion strains, locus YNR049C, strain mso1, active compounds read low 0.967 | S. cerevisiae deletion strains, locus YNR052C, strain pop2, active compounds read low 0.985 | S. cerevisiae deletion strains, locus YOL012C, strain htz1 0.896 | S. cerevisiae deletion strains, locus YOL147C, strain pex11, active compounds read low 0.998 | S. cerevisiae deletion strains, locus YOR001W, strain rrp6, active compounds read low 0.935 | S. cerevisiae deletion strains, locus YOR061W, strain CKA2, active compounds read low 1.01 | S. cerevisiae deletion strains, locus YOR069W, strain VPS5, active compounds read low 1 | S. cerevisiae deletion strains, locus YOR070C, strain gyp1, active compounds read low 0.991 | S. cerevisiae deletion strains, locus YOR080W, strain dia2, active compounds read low 0.962 | S. cerevisiae deletion strains, locus YOR083W, strain WHI5, active compounds read low 0.967 | S. cerevisiae deletion strains, locus YOR106W, strain vam3, active compounds read low 0.966 | S. cerevisiae deletion strains, locus YOR136W, strain idh2, active compounds read low 0.998 | S. cerevisiae deletion strains, locus YOR144C, strain elg1, active compounds read low 0.992 | S. cerevisiae deletion strains, locus YOR184W, strain ser1, active compounds read low 0.995 | S. cerevisiae deletion strains, locus YOR231W, strain MKK1, active compounds read low 1.03 | S. cerevisiae deletion strains, locus YOR265W, strain rbl2, active compounds read low 0.976 | S. cerevisiae deletion strains, locus YOR270C, strain vph1, active compounds read low 0.933 | S. cerevisiae deletion strains, locus YOR290C, strain snf2, active compounds read low 0.977 | S. cerevisiae deletion strains, locus YOR316C, strain cot1, active compounds read low 0.996 | S. cerevisiae deletion strains, locus YPL051W, strain arl3, active compounds read low 0.989 | S. cerevisiae deletion strains, locus YPL055C, strain LGE1, active compounds read low 1.02 | S. cerevisiae deletion strains, locus YPL078C, strain atp4, active compounds read low 0.936 | S. cerevisiae deletion strains, locus YPL106C, strain sse1, active compounds read low 0.921 | S. cerevisiae deletion strains, locus YPL240C, strain hsp82, active compounds read low 0.962 | S. cerevisiae deletion strains, locus YPL256C, strain CLN2, active compounds read low 1.01 | S. cerevisiae deletion strains, locus YPR119W, strain clb2, active compounds read low 0.994 | S. cerevisiae deletion strains, locus YPR141C, strain kar3, active compounds read low 1 | S. cerevisiae deletion strains, locus YPR163C, strain tif3, active compounds read low 1 | S. cerevisiae deletion strains, locus YPR167C, strain met16, active compounds read low 0.986 | S. cerevisiae deletion strains, strain wtn01, active compounds read low 1.02 | S. cerevisiae strains, strain wild type, active compounds read low 1
